From ChEMBL document CHEMBL5606458, “ASAP - ZIKV NS2B-NS3 protease fluorescence single point” (2024)
Hit rate of the full screen: of about 2,700 compounds, about 160 (5.9%) showed an effect of 50% or more. What follows is part of a selection rich in strong results, with near analogues and random picks from the rest.

Target: Nonstructural protein 3 (Zika virus) (UniProt A0A024AXB9)
[1] = PRVABC59, Concentration 15.0 uM, Number of replicates 1.0
[2] = PRVABC59, Concentration 50.0 uM, Number of replicates 1.0

Nonstructural protein 3 (Zika virus), sequence (A0A024AXB9 as listed by the source): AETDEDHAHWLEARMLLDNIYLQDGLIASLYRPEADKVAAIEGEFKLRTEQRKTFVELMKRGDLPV

CNC(=O)c1nc(Cl)ccc1NS(=O)(=O)c1ccc(Oc2ccccc2Cl)cc1
inhibition (PRVABC59, Concentration 49.5 uM, Number of replicates 2.0, Standard deviation 0.024233932131581936 %): -1.72%

O=C(Nc1nc(Cl)nc2nc[nH]c12)c1cc(Cl)ccc1NS(=O)(=O)c1ccc(Oc2ccccc2Cl)cc1
inhibition [1]: 22.5%

Cc1nn([C@@H](C)c2nnnn2C2CC2)cc1C1CCNCC1
inhibition (PRVABC59, Concentration 49.5 uM, Number of replicates 2.0, Standard deviation 2.3033064314790743 %): -1.29%
inhibition (PRVABC59, Concentration 99.01 uM, Number of replicates 2.0, Standard deviation 2.6844291293545366 %): -0.376%
inhibition (PRVABC59, Concentration 198.0 uM, Number of replicates 2.0, Standard deviation 0.3562668047004051 %): -3.04%

CC(C)(C)c1csc(NC(=O)c2cc(Cl)ccc2NS(=O)(=O)c2ccc(Oc3ccccc3Cl)cc2)n1
inhibition [1]: 22.1%

Cc1cc(CO)c2cccc(Cc3ccccc3NC(=O)c3nc(C4CCNCC4)oc3C)c2n1
inhibition (PRVABC59, Concentration 49.95 uM, Number of replicates 2.0, Standard deviation 3.130141914719793 %): 12.3%
inhibition (PRVABC59, Concentration 99.9 uM, Number of replicates 2.0, Standard deviation 0.6412983547468495 %): 60.8%

Cc1cc(CO)c2cccc(NC(=O)c3nc(C4CCNCC4)oc3C)c2n1
inhibition (PRVABC59, Concentration 49.95 uM, Number of replicates 2.0, Standard deviation 16.97136657317194 %): 81.5%
inhibition (PRVABC59, Concentration 99.9 uM, Number of replicates 2.0, Standard deviation 2.022315036184036 %): 88.9%

Cc1cc(CO)c2cccc(Cc3ccccc3NC(=O)c3nc(-c4ccccc4)oc3C(F)(F)F)c2n1
inhibition (PRVABC59, Concentration 49.95 uM, Number of replicates 2.0, Standard deviation 1.8373680900098652 %): 5.06%
inhibition (PRVABC59, Concentration 99.9 uM, Number of replicates 2.0, Standard deviation 1.2469667752869535 %): 9.26%

Cc1cc(CO)c2cccc(NC(=O)[C@H]3CCNC3)c2n1
inhibition (PRVABC59, Concentration 49.95 uM, Number of replicates 2.0, Standard deviation 1.562551081581127 %): -4.16%
inhibition (PRVABC59, Concentration 99.9 uM, Number of replicates 2.0, Standard deviation 2.5850257028478962 %): 4.64%

Cc1cc(CO)c2cccc(Cc3cccc(NC(=O)c4nc(C5CCNCC5)oc4C)c3)c2n1
inhibition (PRVABC59, Concentration 49.95 uM, Number of replicates 2.0, Standard deviation 2.83494201600161 %): -5.64%
inhibition (PRVABC59, Concentration 99.9 uM, Number of replicates 2.0, Standard deviation 2.936734747350333 %): -6.74%

Cc1cc(CO)c2cccc(NC(=O)c3nc(-c4ccccc4)oc3C(F)(F)F)c2n1
inhibition (PRVABC59, Concentration 49.95 uM, Number of replicates 2.0, Standard deviation 2.699761899961709 %): 15.3%
inhibition (PRVABC59, Concentration 99.9 uM, Number of replicates 2.0, Standard deviation 2.5993991268892636 %): 24.8%

Cc1cc(N)c2cc(Cl)cc(Cl)c2n1
inhibition (PRVABC59, Concentration 99.9 uM, Number of replicates 2.0, Standard deviation 12.824277322413067 %): -8.83%

COC(=O)c1ccc(F)c(Cn2cc(C3CCNCC3)c(C)n2)c1
inhibition (PRVABC59, Concentration 49.5 uM, Number of replicates 2.0, Standard deviation 1.8234550992150553 %): 1.56%
inhibition (PRVABC59, Concentration 99.01 uM, Number of replicates 2.0, Standard deviation 0.947622366220452 %): 0.074%
inhibition (PRVABC59, Concentration 198.0 uM, Number of replicates 2.0, Standard deviation 0.08409628118336304 %): 3.65%

COc1cc(COc2cc(C)nc3ncnn23)nc(N2CCNCC2)n1
inhibition (PRVABC59, Concentration 49.5 uM, Number of replicates 2.0, Standard deviation 2.68247440066745 %): 1.51%
inhibition (PRVABC59, Concentration 99.01 uM, Number of replicates 2.0, Standard deviation 1.6078501771858478 %): 0.374%
inhibition (PRVABC59, Concentration 198.0 uM, Number of replicates 2.0, Standard deviation 1.0644090707345926 %): 1.09%

O=C(NCCCSc1ccccc1)c1cc(Cl)ccc1NS(=O)(=O)c1ccc(Oc2ccccc2Cl)cc1
inhibition [1]: 21.8%

N#C[C@@H](NC(=O)c1cc(Cl)ccc1NS(=O)(=O)c1ccc(Oc2ccccc2Cl)cc1)c1ccc(F)cc1
inhibition [1]: 28.7%

Cc1cc(CO)c2cccc(Cc3cccc(C(=O)N(c4ncccn4)S(=O)(=O)c4ccc(N)cc4)c3)c2n1
inhibition (PRVABC59, Concentration 49.95 uM, Number of replicates 2.0, Standard deviation 0.9333358068338657 %): 1.86%
inhibition (PRVABC59, Concentration 99.9 uM, Number of replicates 2.0, Standard deviation 0.5295896500552713 %): 17.8%

Cc1cc(CO)c2cccc(CC(=O)N(c3ncccn3)S(=O)(=O)c3ccc(N)cc3)c2n1
inhibition (PRVABC59, Concentration 49.95 uM, Number of replicates 2.0, Standard deviation 0.08143445481880901 %): 93.4%
inhibition (PRVABC59, Concentration 99.9 uM, Number of replicates 2.0, Standard deviation 0.09670172922339526 %): 93.5%

Cc1cc(CO)c2cccc(Cc3ccccc3C(=O)N(c3ncccn3)S(=O)(=O)c3ccc(N)cc3)c2n1
inhibition (PRVABC59, Concentration 49.95 uM, Number of replicates 2.0, Standard deviation 0.5295893128804832 %): 2.68%
inhibition (PRVABC59, Concentration 99.9 uM, Number of replicates 2.0, Standard deviation 0.15206043463069627 %): 8.61%

c1ccn2c(CNCC3CCOCC3)nnc2c1
inhibition (PRVABC59, Concentration 49.5 uM, Number of replicates 2.0, Standard deviation 1.8796463523944162 %): -1.69%
inhibition (PRVABC59, Concentration 99.01 uM, Number of replicates 2.0, Standard deviation 2.0631141970669455 %): -2.09%
inhibition (PRVABC59, Concentration 198.0 uM, Number of replicates 2.0, Standard deviation 1.9030296768293513 %): -4.01%

Cc1cc(Br)ccc1CNC(=O)c1cc(Cl)ccc1NS(=O)(=O)c1ccc(Oc2ccccc2Cl)cc1
inhibition [1]: 27.2%

O=C(Nc1ccc(OC(F)F)cc1)c1cc(Cl)ccc1NS(=O)(=O)c1ccc(Oc2ccccc2Cl)cc1
inhibition [1]: 57.7%

O=C(NCc1ccc(-c2ccccn2)cc1)c1cc(Cl)ccc1NS(=O)(=O)c1ccc(Oc2ccccc2Cl)cc1
inhibition [1]: 31.7%

O=C(Nc1ccc(SC(F)(F)F)cc1)c1cc(Cl)ccc1NS(=O)(=O)c1ccc(Oc2ccccc2Cl)cc1
inhibition [1]: 45.3%

CNC(=O)c1ccccc1NC(=O)c1cc(Cl)ccc1NS(=O)(=O)c1ccc(Oc2ccccc2Cl)cc1
inhibition [1]: 12.1%

COc1cc(NC(=O)c2cc(Cl)ccc2NS(=O)(=O)c2ccc(Oc3ccccc3Cl)cc2)c(Cl)cc1Cl
inhibition [1]: 35%

O=C(NCc1nc(-c2ccccn2)no1)c1cc(Cl)ccc1NS(=O)(=O)c1ccc(Oc2ccccc2Cl)cc1
inhibition [1]: 54%

O=C(Nc1ccccc1Sc1ccccc1)c1cc(Cl)ccc1NS(=O)(=O)c1ccc(Oc2ccccc2Cl)cc1
inhibition [1]: 25.8%

COc1ccc(NC(C)=O)cc1NC(=O)c1cc(Cl)ccc1NS(=O)(=O)c1ccc(Oc2ccccc2Cl)cc1
inhibition [1]: 55%

O=C(Nc1ccccc1Cc1ccccc1)c1cc(Cl)ccc1NS(=O)(=O)c1ccc(Oc2ccccc2Cl)cc1
inhibition [1]: 55.2%

COc1c(Cl)cccc1NC(=O)c1cc(Cl)ccc1NS(=O)(=O)c1ccc(Oc2ccccc2Cl)cc1
inhibition [1]: 38.1%

O=C(Nc1ccc(C(F)(F)F)cc1)c1cc(Cl)ccc1NS(=O)(=O)c1ccc(Oc2ccccc2Cl)cc1
inhibition [1]: 26.8%

O=C(NCCc1nc(-c2ccc(Cl)cc2)no1)c1cc(Cl)ccc1NS(=O)(=O)c1ccc(Oc2ccccc2Cl)cc1
inhibition [1]: 20.2%

CN1C(=O)c2ccc(NC(=O)C3CCN(c4ccc(C=O)cc4)CC3)cc2C1=O
inhibition [2]: 28.5%

c1ccc2[nH]c(CC3CCN(c4ncnc5[nH]ccc45)CC3)nc2c1
inhibition (PRVABC59, Concentration 49.5 uM, Number of replicates 2.0, Standard deviation 0.8729323765409018 %): -3.7%
inhibition (PRVABC59, Concentration 99.01 uM, Number of replicates 2.0, Standard deviation 2.6991147561762485 %): 1.52%
inhibition (PRVABC59, Concentration 198.0 uM, Number of replicates 2.0, Standard deviation 4.214592802372255 %): 7.18%

CC(CNC(=O)c1cc(Cl)ccc1NS(=O)(=O)c1ccc(Oc2ccccc2Cl)cc1)(c1ccccc1)c1ccccc1
inhibition [1]: 31.7%

COc1cccc(CCNC(=O)c2cc(Cl)ccc2NS(=O)(=O)c2ccc(Oc3ccccc3Cl)cc2)c1
inhibition [1]: 27.6%

O=C(c1cc(Cl)ccc1NS(=O)(=O)c1ccc(Oc2ccccc2Cl)cc1)N1CCN(c2ccccc2O)CC1
inhibition [1]: -1.02%

C[C@@H](c1ccccc1)N(Cc1ccncc1)C(=O)C1CCN(c2ccc(C=O)cc2)CC1
inhibition [2]: 21.5%

O=C(c1cc(Cl)ccc1NS(=O)(=O)c1ccc(Oc2ccccc2Cl)cc1)N1CCN(CCc2ccccc2)CC1
inhibition [1]: 53.5%

O=C(c1cc(Cl)ccc1NS(=O)(=O)c1ccc(Oc2ccccc2Cl)cc1)N1CCN(CCc2ccncc2)CC1
inhibition [1]: 6.55%

O=C(Nc1ccc2scnc2c1)c1cc(Cl)ccc1NS(=O)(=O)c1ccc(Oc2ccccc2Cl)cc1
inhibition [1]: 71.2%

O=C(c1cc(Cl)ccc1NS(=O)(=O)c1ccc(Oc2ccccc2Cl)cc1)N1CCCN(CCCc2ccccc2)CC1
inhibition [1]: 11.4%

O=C(Nc1ccc(Cl)c(Cl)c1)c1cc(Cl)ccc1NS(=O)(=O)c1ccc(Oc2ccccc2Cl)cc1
inhibition [1]: 37.7%

O=C(Nc1cccc(N2CCOCC2)c1)c1cc(Cl)ccc1NS(=O)(=O)c1ccc(Oc2ccccc2Cl)cc1
inhibition [1]: 66.3%

Cc1cc(I)ccc1NC(=O)c1cc(Cl)ccc1NS(=O)(=O)c1ccc(Oc2ccccc2Cl)cc1
inhibition [1]: 20.7%

O=C(Nc1ccc(N2CCOCC2=O)cc1)c1cc(Cl)ccc1NS(=O)(=O)c1ccc(Oc2ccccc2Cl)cc1
inhibition [1]: 48.5%

O=C(Nc1cc(Cl)c(F)cc1F)c1cc(Cl)ccc1NS(=O)(=O)c1ccc(Oc2ccccc2Cl)cc1
inhibition [1]: 26.5%

C[C@H](NC(=O)c1cc(Cl)ccc1NS(=O)(=O)c1ccc(Oc2ccccc2Cl)cc1)c1ccc(N2CCOCC2)cc1
inhibition [1]: 18.7%

O=C(Nc1ccc(Br)nc1)c1cc(Cl)ccc1NS(=O)(=O)c1ccc(Oc2ccccc2Cl)cc1
inhibition [1]: 35.2%

O=C(Nc1ccc(I)cc1F)c1cc(Cl)ccc1NS(=O)(=O)c1ccc(Oc2ccccc2Cl)cc1
inhibition [1]: 67.5%
